“And” between values parts separate entries of the source, which are not always exact repeats. Equal values may be shown once. Records with an inconclusive call do not appear. The source made the active and inactive calls. Unless noted, calls follow the shape of the dose curve; as a rule, active = well fitted curve in the direction sought with a large enough effect in the repeat runs; inconclusive = weak or mixed curves; inactive = no such curve, though single readings can be large; an effect the other way counts as inactive or inconclusive.
Experiments:
[1] = qHTS assay to identify small molecule agonists of the hypoxia (HIF-1) signaling pathway - cell viability counter screen (AID 1224844; calls by dose curve; also: nearly all actives have a fitted effect of over 50% in size; also: potency is read from the fitted curve at half-maximal effect)
Method in brief: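 HRE-bla ME-180; 0.5% dFBS; cpd 17 h, 37C, 5% CO2; CellTiter-Glo lum., 30 min RT, post-FRET read, same wells.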

[2] = qHTS assay to identify small molecule agonists of H2AX (AID 1224845; active = well fitted activation curve with a large enough effect in the signal ratio in the repeat runs, not every such curve was filed as active; the % refers to the signal ratio; also: potency is read from the fitted curve at half-maximal effect)
Method in brief: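 Wild-type CHO-K1 cells plated overnight, then exposed 3 hr at 37C to compounds at 15 concentrations (0.76% DMSO). Lysed, then HTRF anti-pH2AX(S139)-cryptate/anti-H2AX-d2 detection after 24 hr at room temperature; emissions 665 and 620 nm.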

[3] = qHTS assay to identify small molecule agonists of the hypoxia (HIF-1) signaling pathway (AID 1224846; active = well fitted activation curve with a large enough effect in the signal ratio in the repeat runs, not every such curve was filed as active; the % refers to the signal ratio)
Method in brief: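 Reporter induction in HRE-bla ME-180 cells is taken as agonism: cells sit 5 hrs after plating, receive compounds or DMSO only, incubate 17 hrs at 37C under 5% CO2, and are loaded with CCF4-AM for beta-lactamase FRET measurement.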

[4] = qHTS assay to identify small molecule agonists of H2AX - cell viability counter screen (AID 1224847; calls by dose curve; also: nearly all actives have a fitted effect of over 30% in size; also: potency is read from the fitted curve at half-maximal effect)
Method in brief: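 Cells plated first: CHO-K1, 1000 per well in 10% FBS medium, incubated overnight at 37C. Then 15-point compound titration added (final DMSO 0.76%) for 3 hr. Finally CellTiter-Glo added and luminescence read.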

[5] = qHTS RealTime-Glo MT Cell Viability Assay in HepG2 cells - 24 hour (AID 1224867); also: nearly all actives have a fitted effect of over 50% in size
Method in brief: (§1)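 Compound treatment began 5 h after plating HepG2 cells (600/well) with NanoLuc luciferase and prosubstrate. Plates stayed at 37 C for 40 h; luminescence was captured at six time points, 0 h through 40 h.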

[6] = qHTS RealTime-Glo MT Cell Viability Assay in HEK293 cells - 32 hour (AID 1224868); also: nearly all actives have a fitted effect of over 50% in size; also: potency is read from the fitted curve at half-maximal effect
Method in brief: (§2)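 Quantitative high-throughput screen of the Tox21 10K library in HEK293: cells and RealTime-Glo reagents plated together, compound added at 5 h, luminescence monitored through 40 h at 37 C.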

[7] = A CellTox Green Cytotoxicity Assay to monitor cytotoxicity in HEK293 cells - 0 hour (AID 1224869); also: nearly all actives have a fitted effect of over 50% in size
Method in brief: (§3)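 Tox21 screen in HEK293: membrane-impermeant cyanine dye fluoresces on binding dead-cell DNA; compound pinned 5 h post-seeding, plates held at 37 C, signal read repeatedly through 40 h.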

[8] = qHTS RealTime-Glo MT Cell Viability Assay in HepG2 cells - 40 hour (AID 1224870); also: nearly all actives have a fitted effect of over 50% in size
Method in brief: (§4)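 HepG2 cells mixed with RealTime-Glo MT reagents (NanoLuc plus cell-permeant prosubstrate) were seeded at 600 cells/well, incubated 5 h at 37 C/5% CO2, then pinned with compounds in DMSO; nonlytic luminescence tracked viability during 40 h treatment.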

[9] = A CellTox Green Cytotoxicity Assay to monitor cytotoxicity in HEK293 cells - 40 hour (AID 1224871); also: nearly all actives have a fitted effect of over 45% in size; also: potency is read from the fitted curve at half-maximal effect
Method in brief: as §3

[10] = qHTS RealTime-Glo MT Cell Viability Assay in HEK293 cells - 16 hour (AID 1224872); also: nearly all actives have a fitted effect of over 50% in size; also: potency is read from the fitted curve at half-maximal effect
Method in brief: as §2

[11] = qHTS RealTime-Glo MT Cell Viability Assay in HepG2 cells - 8 hour (AID 1224873); also: nearly all actives have a fitted effect of over 55% in size
Method in brief: as §4

[12] = qHTS RealTime-Glo MT Cell Viability Assay in HEK293 cells - 40 hour (AID 1224874); conditions: RealTime-Glo luminescence; max response: stronger effect = lower value; also: nearly all actives have a fitted effect of over 50% in size; also: potency is read from the fitted curve at half-maximal effect
Method in brief: (§5)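 HEK293 + NanoLuc + prosubstrate, 600 cells/well; 5 h, 37 C/5% CO2; compound 23 nL in DMSO by pintool; 37 C; luminescence read at 0, 8, 16, 24, 32 and 40 h time points.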

[13] = A CellTox Green Cytotoxicity Assay to monitor cytotoxicity in HEK293 cells - 24 hour (AID 1224875); also: nearly all actives have a fitted effect of over 45% in size; also: potency is read from the fitted curve at half-maximal effect
Method in brief: as §3

[14] = A CellTox Green Cytotoxicity Assay to monitor cytotoxicity in HepG2 cells - 16 hour (AID 1224876); also: nearly all actives have a fitted effect of over 45% in size
Method in brief: (§6)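 Measurements at 0, 8, 16, 24, 32 and 40 h of treatment captured CellTox Green fluorescence in HepG2 cells that had been co-plated with reagent and preincubated 5 h at 37 C/5% CO2.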

[15] = qHTS RealTime-Glo MT Cell Viability Assay in HepG2 cells - 32 hour (AID 1224877); also: nearly all actives have a fitted effect of over 55% in size
Method in brief: as §1

[16] = A CellTox Green Cytotoxicity Assay to monitor cytotoxicity in HepG2 cells - 24 hour (AID 1224878); also: nearly all actives have a fitted effect of over 45% in size
Method in brief: as §6

[17] = A CellTox Green Cytotoxicity Assay to monitor cytotoxicity in HepG2 cells - 40 hour (AID 1224879); also: nearly all actives have a fitted effect of over 40% in size
Method in brief: as §6

[18] = qHTS assay to identify small molecule antagonists of the estrogen related receptor (ERR) signaling pathway from Tox21 library (AID 1224848); also: nearly all actives have a fitted effect of over 50% in size; also: potency is read from the fitted curve at half-maximal effect
Method in brief: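 First, 2,000 ERR cells per well were plated and held 6 h at 37 C/5% CO2. Next, compounds in DMSO were pinned in and left 18 h at 37 C. Finally, ONE-Glo was added and luminescence read after 30 min at room temperature.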

[19] = qHTS assay to identify small molecule agonists of the estrogen related receptor (ERR) signaling pathway from Tox21 library (AID 1224849; calls by dose curve; also: nearly all actives have a fitted effect of over 15% in size); conditions: ERR reporter cell line, ONE-Glo luciferase, 18 h; at 92.4 µM (top of the series) unless noted
Method in brief: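 Tox21 compounds tested for ERR agonism in an NTP reporter cell line: 18 h treatment at 37 C, then ONE-Glo luminescence.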

[20] = qHTS RealTime-Glo MT Cell Viability Assay in HEK293 cells - 0 hour (AID 1224880)
Method in brief: as §5
% is scaled to controls: 0 for no effect and ±100 for the full control effect.

N#C/C=C/c1ccccc1
inactive: Potency [1] | Potency [2] | outcome [3] | Potency [4] | Potency [5] | Potency [6] | Potency [7] | Potency [8] | Potency [9] | Potency [10] | Potency [11] | max response [12] -0.121% | Potency [13] | Potency [14] | Potency [15] | Potency [16] | Potency [17]

CCC(C)c1cc(C(C)(C)C)cc(-n2nc3ccccc3n2)c1O (stereo unspecified)
inactive: Potency [2] | outcome [3] | Potency [4] | Potency [18] | activity change, positive = activation [19] -0.703% [at 42.5 µM] | Potency [5] | Potency [6] | Potency [7] | Potency [8] | Potency [9] | Potency [10] | Potency [11] | max response [12] 9.2% | Potency [13] | Potency [14] | Potency [15] | Potency [16] | Potency [17] | Potency [20]
active: Potency [1] 19 µM

ClC1=C(Cl)C2(Cl)C3C(Cl)C(Cl)CC3C1(Cl)C2(Cl)Cl (stereo unspecified)
inactive: outcome [3] | activity change, positive = activation [19] -78.9% and -65.6% | Potency [20]
active: Potency [1] 21.8 µM | Potency [2] 100 µM and 89.8 µM | Potency [4] 89.5 µM and 101 µM | Potency [18] 60.9 µM and 54.5 µM | Potency [6] 48.8 µM | Potency [9] 48.8 µM and 49 µM | Potency [10] 48.8 µM and 49 µM | Potency [12] 48.8 µM | Potency [13] 48.8 µM and 49 µM

CC(=O)Nc1ccc2c(c1)Cc1ccccc1-2
inactive: Potency [1] | Potency [2] | outcome [3] | Potency [4] | Potency [5] | Potency [6] | Potency [7] | Potency [8] | Potency [9] | Potency [10] | Potency [11] | max response [12] -12.3% | Potency [13] | Potency [14] | Potency [15] | Potency [16] | Potency [17]
